Laboratory results: PubChem BioAssay (Tox21)
Records with an inconclusive call do not appear. Activity calls are given as the source filed them. Calls come from the whole dose curve; as a rule, active = well fitted curve in the direction sought with a large enough effect in the repeat runs; inconclusive = weak or mixed curves; inactive = no such curve, though single readings can be large; an effect the other way counts as inactive or inconclusive.

Assays:
[1] = biological target: Cytochrome P450 2C9 (Homo sapiens) (UniProt P11712); experiment: Cytochrome P450 Family 2 Subfamily C Member 9 (CYP2C9) small molecule antagonists: luciferase reporter qHTS assay (AID 1671198)
Chain of Cytochrome P450 2C9 (Homo sapiens) (P11712 whole entry, looked up): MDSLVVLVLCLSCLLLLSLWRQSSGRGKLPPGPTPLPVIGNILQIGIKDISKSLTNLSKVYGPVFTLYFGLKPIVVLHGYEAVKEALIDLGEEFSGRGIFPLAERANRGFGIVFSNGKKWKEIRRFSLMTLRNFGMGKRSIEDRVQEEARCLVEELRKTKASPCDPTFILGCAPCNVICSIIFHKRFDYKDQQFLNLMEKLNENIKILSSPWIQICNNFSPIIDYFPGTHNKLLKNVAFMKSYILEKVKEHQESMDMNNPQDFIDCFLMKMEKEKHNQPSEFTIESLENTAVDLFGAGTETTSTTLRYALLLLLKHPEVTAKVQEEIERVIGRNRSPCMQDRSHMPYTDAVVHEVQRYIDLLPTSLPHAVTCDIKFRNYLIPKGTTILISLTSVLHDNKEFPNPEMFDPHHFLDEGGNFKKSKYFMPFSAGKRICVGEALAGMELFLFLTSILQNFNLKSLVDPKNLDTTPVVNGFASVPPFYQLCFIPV
Procedure, shortened: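 CYP2C9 activity was measured with a P450-Glo proluciferin substrate. Enzyme–substrate mix was held with compound for 10 min at room temperature, then NADPH regeneration solution was added for 1 h at 37C. Luciferin product was read as luminescence.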

[2] = biological target: Cytochrome P450 1A2 (Homo sapiens) (UniProt P05177); experiment: Cytochrome P450 Family 1 Subfamily A Member 2 (CYP1A2) small molecule antagonists: luciferase reporter qHTS assay (AID 1671199)
Chain of Cytochrome P450 1A2 (Homo sapiens) (P05177 whole entry, looked up): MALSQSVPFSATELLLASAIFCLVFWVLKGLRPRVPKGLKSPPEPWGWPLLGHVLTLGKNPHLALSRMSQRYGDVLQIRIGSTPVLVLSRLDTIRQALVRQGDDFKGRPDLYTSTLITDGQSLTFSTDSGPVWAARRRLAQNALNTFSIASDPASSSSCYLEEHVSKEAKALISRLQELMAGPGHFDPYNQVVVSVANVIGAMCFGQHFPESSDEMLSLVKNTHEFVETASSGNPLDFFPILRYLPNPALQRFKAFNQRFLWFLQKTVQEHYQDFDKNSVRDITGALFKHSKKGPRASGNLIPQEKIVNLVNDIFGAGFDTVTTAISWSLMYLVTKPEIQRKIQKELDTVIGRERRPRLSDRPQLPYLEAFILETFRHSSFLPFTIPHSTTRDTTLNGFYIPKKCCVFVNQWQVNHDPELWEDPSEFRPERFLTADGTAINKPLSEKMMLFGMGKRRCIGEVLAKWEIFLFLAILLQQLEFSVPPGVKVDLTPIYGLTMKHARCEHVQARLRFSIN
Procedure, shortened: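 Luminescence readout (relative luminescence units) after luciferin detection reagent, 20 min RT. Preceded by 1 h room-temperature CYP1A2 reaction with NADPH regeneration solution following 10 min compound preincubation with enzyme and proluciferin substrate. Furafylline positive control.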

[3] = biological target: Voltage-gated inwardly rectifying potassium channel KCNH2 (Homo sapiens) (UniProt Q12809); experiment: Human Ether-a-go-go-Related Gene (hERG) channel small molecule antagonists: fluorescence cell-based qHTS assay (AID 1671200)
Chain of Voltage-gated inwardly rectifying potassium channel KCNH2 (Homo sapiens) (Q12809 whole entry, looked up): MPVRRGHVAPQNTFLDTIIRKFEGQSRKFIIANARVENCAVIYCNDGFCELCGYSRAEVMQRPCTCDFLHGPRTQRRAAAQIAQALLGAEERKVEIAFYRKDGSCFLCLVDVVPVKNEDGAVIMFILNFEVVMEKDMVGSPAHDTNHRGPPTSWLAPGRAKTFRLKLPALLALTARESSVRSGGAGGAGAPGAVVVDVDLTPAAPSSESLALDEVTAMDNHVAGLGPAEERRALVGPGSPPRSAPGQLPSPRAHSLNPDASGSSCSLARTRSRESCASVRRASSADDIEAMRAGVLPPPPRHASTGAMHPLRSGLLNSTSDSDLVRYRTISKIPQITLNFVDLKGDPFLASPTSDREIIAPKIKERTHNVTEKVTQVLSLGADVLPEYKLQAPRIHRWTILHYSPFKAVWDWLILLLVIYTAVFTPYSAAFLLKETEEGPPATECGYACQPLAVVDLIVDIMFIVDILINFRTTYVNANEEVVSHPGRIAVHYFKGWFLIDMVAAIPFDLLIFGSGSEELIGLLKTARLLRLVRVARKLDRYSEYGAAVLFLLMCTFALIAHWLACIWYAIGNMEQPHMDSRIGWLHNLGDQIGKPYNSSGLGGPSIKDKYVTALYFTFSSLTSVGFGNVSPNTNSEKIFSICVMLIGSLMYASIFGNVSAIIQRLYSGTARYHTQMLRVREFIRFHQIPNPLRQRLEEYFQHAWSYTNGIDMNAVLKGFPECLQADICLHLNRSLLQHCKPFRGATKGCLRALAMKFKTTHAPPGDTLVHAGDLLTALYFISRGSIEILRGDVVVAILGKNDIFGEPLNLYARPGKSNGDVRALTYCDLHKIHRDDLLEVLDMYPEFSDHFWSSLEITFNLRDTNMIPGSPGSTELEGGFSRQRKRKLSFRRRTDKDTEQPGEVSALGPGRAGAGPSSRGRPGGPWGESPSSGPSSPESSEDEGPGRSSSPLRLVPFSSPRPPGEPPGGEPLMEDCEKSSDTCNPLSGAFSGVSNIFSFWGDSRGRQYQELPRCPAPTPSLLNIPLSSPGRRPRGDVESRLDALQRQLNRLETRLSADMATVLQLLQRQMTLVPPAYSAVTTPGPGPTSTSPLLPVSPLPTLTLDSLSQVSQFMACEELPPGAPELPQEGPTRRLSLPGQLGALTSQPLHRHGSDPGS
Procedure, shortened: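 U2OS cells expressing the channel were plated at 1000 cells/well, incubated overnight at 37 C, then loaded with FluxOR II thallium-sensitive dye for 1 h at room temperature in the dark, with a further 10 min at room temperature before stimulation.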
Note: nearly all actives have a fitted effect of over 50% in size.
Potency is the fitted concentration of half-maximal effect.

## COc1c(C)c2c(c(O)c1C/C=C(\C)CCC(=O)OCCN1CCOCC1)C(=O)OC2
[1]
  Potency: 13.8 µM (active)
[2]
  Potency: inactive
[3]
  Potency: inactive

## CCC(CC)(CC(=O)Nc1cccc(/C=C/c2nc(C3CCC3)cs2)c1)C(=O)O
[1]
  Potency: 27.5 µM (active)
[2]
  Potency: 24.5 µM (active)
[3]
  Potency: inactive

## CN(C)[C@@H](CCOc1cccc2ccccc12)c1ccccc1
[1]
  Potency: 15.5 µM (active)
[2]
  Potency: 7.76 µM (active)
[3]
  Potency: 6.01 µM (active)

## C#C[C@]1(OC(C)=O)CC[C@H]2[C@@H]3CCC4=C/C(=N/O)CC[C@@H]4[C@H]3CC[C@@]21CC
[1]
  Potency: 11 µM (active)
[2]
  Potency: inactive
[3]
  Potency: inactive

## CCCc1ccc(OCC(=O)N2CCN(C(=O)COc3ccc(CCC)cc3OC)CC2)c(OC)c1
[1]
  Potency: 3.47 µM (active)
[2]
  Potency: inactive
[3]
  Potency: 1.34 µM (active)

## O=C(Nc1ccc2c(O)c(N=Nc3ccc(N=Nc4ccc(S(=O)(=O)O)cc4)cc3)c(S(=O)(=O)O)cc2c1)c1ccccc1
[1]
  Potency: 20 µM (active)
[2]
  Potency: 35.6 µM (active)
[3]
  Potency: inactive

## CN(C)Cc1cc(C(C)(C)C)c(O)c(C(C)(C)C)c1
[1]
  Potency: 11.2 µM (active)

## CCCCNS(=O)(=O)c1ccc(C)cc1
[1]
  Potency: 22.4 µM (active)
[2]
  Potency: 31.7 µM (active)
[3]
  Potency: inactive

## CCCCCCCCCCC[C@@H](C[C@@H]1OC(=O)[C@H]1CCCCCC)OC(=O)[C@H](CC(C)C)NC=O
[1]
  Potency: 2.75 µM (active)
[2]
  Potency: 24.5 µM (active)
[3]
  Potency: inactive

## C#Cc1ccc(-c2ccccc2F)cc1
[1]
  Potency: 15.5 µM (active)
[2]
  Potency: 0.911 µM (active)
[3]
  Potency: inactive

## O=[N+]([O-])c1ccc(O)cc1C(F)(F)F
[1]
  Potency: 22.4 µM (active)
[2]
  Potency: 35.6 µM (active)
[3]
  Potency: inactive
